What was measured:
Assay in all cases: thermal shift delta Tm vs DMSO control; higher = stronger stabilization (binding)
Conditions in all cases: 12.5 µM; protein concentration 2 µM
LOC_OS02G45750-cb003 = system: LOC_OS02G45750-cb003
Method in brief: (§1)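 Compounds dissolved in DMSO were added to purified rice kinase domain constructs, which had been expressed in E. coli, for differential scanning fluorimetry. Each well held 19.5 μl of 2 μM kinase in 100 mM potassium phosphate pH 7.5, 150 mM NaCl, 10% glycerol and 5 × SYPRO Orange. Fluorescence was followed from 25°C to 95°C at a rate of 0.05°C/s. Shifts in Boltzmann-fitted melting temperature are triplicate means relative to DMSO-only protein.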

LOC_OS02G54510-cb004 = system: LOC_OS02G54510-cb004
Method in brief: as §1

LOC_OS03G04050-cb001 = system: LOC_OS03G04050-cb001
Method in brief: as §1

LOC_OS03G12390-cb001 = system: LOC_OS03G12390-cb001
Method in brief: as §1

LOC_OS03G27990-cb004 = system: LOC_OS03G27990-cb004
Method in brief: as §1

LOC_OS03G50450-cb001 = system: LOC_OS03G50450-cb001
Method in brief: as §1

LOC_OS03G50810-cb003 = system: LOC_OS03G50810-cb003
Method in brief: as §1

LOC_OS04G35114-cb001 = system: LOC_OS04G35114-cb001
Method in brief: as §1

LOC_OS04G38480-cb003 = system: T1, LOC_OS04G38480-cb003
T1 sequence (whole entry): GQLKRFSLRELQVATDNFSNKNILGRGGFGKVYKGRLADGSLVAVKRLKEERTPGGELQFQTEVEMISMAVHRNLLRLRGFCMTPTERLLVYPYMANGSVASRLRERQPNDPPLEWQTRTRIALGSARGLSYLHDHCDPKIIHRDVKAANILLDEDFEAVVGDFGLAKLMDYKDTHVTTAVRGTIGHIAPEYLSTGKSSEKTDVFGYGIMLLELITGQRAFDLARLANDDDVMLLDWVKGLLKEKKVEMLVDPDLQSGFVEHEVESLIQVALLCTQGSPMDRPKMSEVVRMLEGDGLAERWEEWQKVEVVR
Method in brief: as §1

LOC_OS04G41100-cb001 = system: T2, LOC_OS04G41100-cb001
T2 sequence (whole entry): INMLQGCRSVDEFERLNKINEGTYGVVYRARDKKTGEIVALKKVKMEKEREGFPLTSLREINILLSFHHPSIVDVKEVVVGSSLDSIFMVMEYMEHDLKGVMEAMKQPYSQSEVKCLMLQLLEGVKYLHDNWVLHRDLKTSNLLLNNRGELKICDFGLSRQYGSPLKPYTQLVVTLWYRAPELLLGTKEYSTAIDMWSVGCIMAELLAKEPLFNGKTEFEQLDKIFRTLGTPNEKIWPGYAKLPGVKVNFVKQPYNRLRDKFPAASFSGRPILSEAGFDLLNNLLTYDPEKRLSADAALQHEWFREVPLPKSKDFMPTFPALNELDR
Method in brief: as §1

LOC_OS04G57630-cb004 = system: LOC_OS04G57630-cb004
Method in brief: as §1

LOC_OS05G07850-cb002 = system: LOC_OS05G07850-cb002
Method in brief: as §1

LOC_OS05G16824-cb004 = system: LOC_OS05G16824-cb004
Method in brief: as §1

LOC_OS05G28520-cb001 = system: LOC_OS05G28520-cb001
Method in brief: as §1

LOC_OS05G30820-cb001 = system: LOC_OS05G30820-cb001
Method in brief: as §1

LOC_OS05G43570-cb004 = system: LOC_OS05G43570-cb004
Method in brief: as §1

LOC_OS06G16330-cb003 = system: LOC_OS06G16330-cb003
Method in brief: as §1

LOC_OS06G22820-cb001 = system: T3, LOC_OS06G22820-cb001
T3 sequence (whole entry): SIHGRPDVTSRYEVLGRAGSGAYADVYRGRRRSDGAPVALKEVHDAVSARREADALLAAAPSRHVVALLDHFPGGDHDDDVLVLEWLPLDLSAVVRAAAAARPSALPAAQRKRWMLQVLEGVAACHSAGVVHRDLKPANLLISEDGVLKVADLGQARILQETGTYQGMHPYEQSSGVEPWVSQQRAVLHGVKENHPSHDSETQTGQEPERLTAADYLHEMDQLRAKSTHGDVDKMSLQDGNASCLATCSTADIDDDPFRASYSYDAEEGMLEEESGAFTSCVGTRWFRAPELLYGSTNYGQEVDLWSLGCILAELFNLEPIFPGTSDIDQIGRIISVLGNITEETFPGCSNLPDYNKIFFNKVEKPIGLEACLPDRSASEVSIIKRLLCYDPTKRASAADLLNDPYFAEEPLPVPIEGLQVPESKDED
Method in brief: as §1

LOC_OS07G06570-cb004 = system: LOC_OS07G06570-cb004
Method in brief: as §1

LOC_OS07G07230-cb001 = system: LOC_OS07G07230-cb001
Method in brief: as §1

Chain of LOC_OS06G16330-cb003 (as listed by the source): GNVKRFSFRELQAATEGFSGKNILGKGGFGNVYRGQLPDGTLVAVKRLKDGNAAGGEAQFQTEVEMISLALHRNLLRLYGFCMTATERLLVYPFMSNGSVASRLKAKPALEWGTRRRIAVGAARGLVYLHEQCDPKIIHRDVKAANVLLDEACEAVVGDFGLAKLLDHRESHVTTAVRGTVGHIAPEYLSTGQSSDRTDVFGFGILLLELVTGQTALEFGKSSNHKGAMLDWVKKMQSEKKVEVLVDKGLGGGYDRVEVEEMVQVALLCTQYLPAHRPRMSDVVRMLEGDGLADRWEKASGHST

SMILES | thermal shift delta Tm (LOC_OS02G45750-cb003) [°C] | thermal shift delta Tm (LOC_OS02G54510-cb004) [°C] | thermal shift delta Tm (LOC_OS03G04050-cb001) [°C] | thermal shift delta Tm (LOC_OS03G12390-cb001) [°C] | thermal shift delta Tm (LOC_OS03G27990-cb004) [°C] | thermal shift delta Tm (LOC_OS03G50450-cb001) [°C] | thermal shift delta Tm (LOC_OS03G50810-cb003) [°C] | thermal shift delta Tm (LOC_OS04G35114-cb001) [°C] | thermal shift delta Tm (LOC_OS04G38480-cb003) [°C] | thermal shift delta Tm (LOC_OS04G41100-cb001) [°C] | thermal shift delta Tm (LOC_OS04G57630-cb004) [°C] | thermal shift delta Tm (LOC_OS05G07850-cb002) [°C] | thermal shift delta Tm (LOC_OS05G16824-cb004) [°C] | thermal shift delta Tm (LOC_OS05G28520-cb001) [°C] | thermal shift delta Tm (LOC_OS05G30820-cb001) [°C] | thermal shift delta Tm (LOC_OS05G43570-cb004) [°C] | thermal shift delta Tm (LOC_OS06G16330-cb003) [°C] | thermal shift delta Tm (LOC_OS06G22820-cb001) [°C] | thermal shift delta Tm (LOC_OS07G06570-cb004) [°C] | thermal shift delta Tm (LOC_OS07G07230-cb001) [°C]
C#Cc1cccc(Nc2ncnc3cc4c(cc23)OCCOCCOCCO4)c1 [Icotinib] | 3.3 | 0.13 | 0.58 | 1.26 | 0.45 | 0.72 | 1.31 | 4.38 | 3.08 | 0.38 | 1.01 | 8.46 | -0.7 | 0.87 | 0.31 | 0.43 | 3.06 | 0.81 | 1 | 0.07
O=C(NOCC(O)CO)c1cc(Br)c(F)c(F)c1Nc1ccc(I)cc1F (stereo not given) | -0.49 | -0.06 | 0.63 | 0.93 | 0.15 | 0.19 | 0.19 | 0.09 | 1.04 | 3.8 | 0.44 | 0.69 | 0.91 | 0.42 | 0.68 | 0.96 | 0.65 | 1.13 | 1.14 | -0.63
Cc1ccc(NC(=O)c2ccc(CN3CCN(C)CC3)cc2)cc1Nc1nc(-c2cccnc2)cs1 [Masitinib (AB1010)] | 0.39 | 0.33 | 0.47 | 0.28 | 0.29 | 0.58 | 0.26 | 0.04 | 0.69 | 0.53 | -0.19 | 0.62 | -4.62 | 0.59 | 0.34 | 0.52 | -0.18 | 0.52 | 0.98 | 0.23
COc1cc2ncnc(Nc3ccc(Cl)cc3F)c2cc1OC | 2.84 | 0.95 | 0.25 | 2.87 | 0.55 | 0.36 | 1.2 | 7.37 | 1.81 | 0.5 | 0.21 | 10.1 | 2.13 | 0.86 | 0.51 | 0.29 | 4.29 | 0.69 | 1.37 | -0.11
CC(=O)O/N=C1/C(c2c(O)[nH]c3cc(Br)ccc23)=Nc2ccccc21 [BIO-acetoxime] | 9.18 | 2.31 | 1.28 | -0.22 | 0.36 | -0.71 | 5.4 | 5.86 | -0.03 | 0.88 | 0.24 | 7.48 | 4.45 | -0.58 | 1.03 | -0.53 | 2.52 | -0.05 | 0 | 0.92
O=C1Nc2ccc(I)cc2/C1=C/c1cc(Br)c(O)c(Br)c1 | 0 | 1.04 | 0.81 | 6.08 | 2.06 | 1.49 | 4.01 | 1.76 | -0.73 | 0.75 | -0.66 | 7.59 | -3.03 | 2.07 | 1.54 | 0.73 | 1.63 | 0.94 | 1.22 | 1.47

— the supplement of paper PMC9694430
